Laboratory results as given in PubChem BioAssay (Tox21).
Activity calls are given as the source filed them. Entries that show only a call come without a potency. Calls come from the whole dose curve; as a rule, active = well fitted curve in the direction sought with a large enough effect in the repeat runs; inconclusive = weak or mixed curves; inactive = flat fitted curve, though single readings scatter.

Assay: qHTS assay to test for compound auto fluorescence at 460 nm (blue) in HEK293 cell free culture (AID 720681)
Settings: cell-free medium, autofluorescence 405/460 nm (blue); series mostly up to 91.3 µM
Source text: U.S. Tox21 Program National Center for Advancing Translational Sciences [NCATS] NIH Chemical Genomics Center [NCGC] U.S. Environmental Protection Agency [EPA] National Institutes of Environmental Health Sciences [NIEHS] National Toxicology Program [NTP] U.S. Food and Drug Administration [FDA] Tox21 Assay Overview: Compound auto fluorescence often interferes with screening of the compound library against various biological targets and signaling pathways. Some of these compounds may have fluorophoric properties. Such properties may interfere with the assay outputs resulting in false positives and/or negatives. To decrease such complications and ensure the compound activities are relevant in terms of biological response, the Tox21 10K compound library was screened for auto fluorescence. From the fluorophores used as reporter signals in our screening assays, the auto fluorescence equivalencies of compounds against three fluorophores have been evaluated: Triamterene, Fluorescein and Rose Bengal sodium for blue, green and red fluorescence, respectively. The fluorescence intensities were measured using Excitation/Emission wavelengths at 405/460nm, 485/535nm and 540/590nm for blue, green and red labels, respectively. This assay includes the blue fluorescence data.
Tox21 Assay Protocol Summary: 5 uL of culture medium (DMEM containing 10% FBS) per well was dispensed into black wall/clear bottom 1536-well plates using a Multidrop Combi Dispenser (ThermoFisher Scientific, Waltham, MA). After 23 nL compound or DMSO vehicle was transferred into assay plate by a pintool work station (Kalypsys, San Diego, CA), fluorescence intensities in the assay plates were measured by an Envision (PerkinElmer, Shelton, CT) plate reader using three labels for measuring blue, green and red fluorescence at […] 460, 535 and 590nm respectively.

Row | SMILES | Potency
1 | CCOC(=O)COc1ccc(C)cc1 | inactive
2 | CCCCCCCCCC(=O)N(C)C | inactive
3 | COc1ccccc1OCCNCC(O)COc1cccc2[nH]c3ccccc3c12 (stereo not given) | inactive
4 | O=C1Nc2ccc(Cl)cc2[C@@](C#CC2CC2)(C(F)(F)F)O1 | inactive
5 | CNC(=S)NN | inactive
6 | COCC(=O)O[C@]1(CCN(C)CCCc2nc3ccccc3[nH]2)CCc2cc(F)ccc2[C@@H]1C(C)C | inactive
7 | c1ccc(Nc2cccc3ccccc23)cc1 | inactive
8 | Cc1cn[nH]c1 | inactive
9 | C(=C/c1ccccc1)/c1ccccc1 | inactive
10 | CC(=O)Oc1ccc(C2(c3ccc(OC(C)=O)cc3)C(=O)Nc3ccccc32)cc1 | inactive
11 | NC1(c2ccc(-c3nc4ccn5c(=O)[nH]nc5c4cc3-c3ccccc3)cc2)CCC1 | inactive
12 | CSc1c(Cl)c(Cl)c(Cl)c(Cl)c1Cl | inactive
13 | O=C1c2c(O)ccc([N+](=O)[O-])c2C(=O)c2c([N+](=O)[O-])ccc(O)c21 | inactive
14 | NCCCC(O)(P(=O)(O)O)P(=O)(O)O | inactive
15 | COc1cc(C(=O)NS(=O)(=O)c2ccccc2C)ccc1Cc1cn(C)c2ccc(NC(=O)OC3CCCC3)cc12 | inactive
16 | O=C1OC(=O)c2cccc3cccc1c23 | inactive
17 | CC(C)OC(=O)c1cc(C(=O)OC(C)C)cc([N+](=O)[O-])c1 | inactive
18 | CCCCCCCCCCCCCCCC | inactive
19 | CCCN(CCc1cccs1)[C@H]1CCc2c(O)cccc2C1 | inactive
20 | O=C1OC(OC(=O)c2cccnc2Nc2cccc(C(F)(F)F)c2)c2ccccc21 (stereo not given) | inactive

Row | SMILES | Potency
21 | C=CC(=O)OCCOCC(CC)(COCCOC(=O)C=C)COCCOC(=O)C=C | inactive
22 | CN(Cc1cc(Br)cc(Br)c1N)C1CCCCC1 | inactive
23 | N[C@@H](CSSC[C@H](N)C(=O)O)C(=O)O | inactive
24 | CSc1ccc2c(c1)N(CCC1CCCCN1C)c1ccccc1S2 (stereo not given) | inactive
25 | O=C(O)CCn1c2c(c3ccccc31)C[C@H](NS(=O)(=O)c1ccc(F)cc1)CC2 | inactive
26 | SCCCCCCCCS | inactive
27 | CCCCC(CC)COC(=O)c1ccc(O)cc1 (stereo not given) | inactive
28 | Cc1ccc(N)cc1O | inactive
29 | CCC(C)(C)c1cc(O)c(C(C)(C)CC)cc1O | inactive
30 | CNC(=O)c1cc(Oc2ccc(NC(=O)Nc3ccc(Cl)c(C(F)(F)F)c3)cc2)ccn1 | inactive
31 | C[Si](C)(C)Cl | inactive
32 | CC1(C)C(=O)N(Br)C(=O)N1Br | inactive
33 | c1cc2c3c(c1)ccc1cccc(c13)C2 | inactive
34 | CCC(C)c1cc([N+](=O)[O-])cc([N+](=O)[O-])c1OC(=O)OC(C)C (stereo not given) | inactive
35 | CC1=C(/C=C/C(C)=C/C=C/C(C)=C/C(=O)Nc2ccc(O)cc2)C(C)(C)CCC1 | inactive
36 | Clc1ccccc1CN1CCc2sccc2C1 | inactive
37 | CCN1CCN(c2cc(-c3ccc(F)cc3)c3c(n2)CCCCCC3)CC1 | inactive
38 | CO[C@H]1C=CO[C@@]2(C)Oc3c(C)c(O)c4c(O)c(cc(O)c4c3C2=O)NC(=O)/C(C)=C\C=C/[C@H](C)[C@H](O)[C@@H](C)[C@@H](O)[C@@H](C)[C@H](OC(C)=O)[C@@H]1C | inactive
39 | CC(C)c1ccc(O)c(C(C)C)c1 | inactive
40 | CCc1ccc(O)c(C(C)(C)C)c1 | inactive
